Data on seven molecules can be found in PubChem BioAssay (NCI).

Among the test systems are NCI-H23 lung; NCI-H226 lung; NCI-H322M lung; HOP-62 NSCLC; NCI-H460 lung; HOP-92 NSCLC; NCI-H522 lung; A549/ATCC NSCLC; 786-0 renal; COLO 205 colon; DU-145 prostate; K-562 leukemia; MALME-3M melanoma; MDA-MB-231 breast; SF-268 CNS; SF-295 CNS; SF-539 CNS; UACC-257 melanoma; M14 melanoma.
Assay in all cases: NCI-60 one-dose screen, 48 h (100 = growth as untreated, 0 = no growth, -100 = all killed)
What all share (conditions): 10 µM unless noted

Molecules are shown by their SMILES. This is part of a sample that, as a whole, favours compounds with a hit. Of some 83,000 tested, about 20% had one in any assay.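 Negative percent growth values reflect cell death: -40 means 40% of the cells present at the start died, and -100 means all died.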 Values without a mark were called inactive. Calls of active or inactive are those of the source. The calls were made as follows: active = growth percent below 10; inactive = the rest.

On to `O=C(NCCN1CCOCC1)OCc1nc2nc(Cl)nc(N3CCOCC3)c2[nH]1`, for which the growth in the experiment on NCI-H23 lung was 26.3%; with NCI-H226 lung, 62.6%; in the experiment on NCI-H322M lung it was 42.4%; in the experiment with HOP-62 NSCLC, 32.5%; in the experiment on NCI-H460 lung, 9.27% (active); with HOP-92 NSCLC, 54.3%. Further, the growth with NCI-H522 lung was -29.8% (active); with A549/ATCC NSCLC, 68.2%; in the experiment with 786-0 renal, 58.1%; with COLO 205 colon, 110%; in the experiment with DU-145 prostate, 8.23% (active); with K-562 leukemia, 6.62% (active). Besides, the growth in the experiment on MALME-3M melanoma is 50%; with MDA-MB-231 breast, 22.9%; with SF-268 CNS, 27%; in the experiment on SF-295 CNS, 94.6%; in the experiment on SF-539 CNS it was -15.8% (active); in the experiment on UACC-257 melanoma it was 69.2%. In addition, in the experiment with M14 melanoma, the growth was 9.49% (active).
Regarding `Cc1c([N+](=O)[O-])cc(C(C)(C)C)cc1[N+](=O)[O-]`, the growth is 97.4% in the experiment with NCI-H23 lung; 91.3% with NCI-H226 lung; 117% in the experiment with NCI-H322M lung; 76.2% in the experiment on HOP-62 NSCLC; 102% in the experiment on NCI-H460 lung; 96.4% in the experiment on HOP-92 NSCLC. The growth in the experiment with NCI-H522 lung was 60.2%; in the experiment on A549/ATCC NSCLC, 81.8%; in the experiment with 786-0 renal, 104%; in the experiment with COLO 205 colon it was 114%; in the experiment on DU-145 prostate it was 107%; in the experiment on K-562 leukemia, 112%. Further, the growth with MALME-3M melanoma is 118%; with MDA-MB-231 breast, 107%; with SF-268 CNS, 93.3%; in the experiment with SF-295 CNS it was 97.6%; in the experiment on SF-539 CNS it was 104%; in the experiment with UACC-257 melanoma, 85.4%. Also, the growth in the experiment with M14 melanoma is 107%.
Consider `COc1cc(-c2nc3occn3c2-c2ccnc(NCCNS(=O)(=O)c3ccc(Cl)cc3)n2)ccc1F`, for which the growth in the experiment on NCI-H23 lung was 92.2%; in the experiment with NCI-H226 lung it was 73.2%; in the experiment with NCI-H322M lung it was 91.6%; with HOP-62 NSCLC, 93.3%; in the experiment on NCI-H460 lung, 88.8%; in the experiment with HOP-92 NSCLC, 78.5%. In addition, the growth was 66.4% with NCI-H522 lung; 82% in the experiment on A549/ATCC NSCLC; 84.9% in the experiment with 786-0 renal; 86.5% with COLO 205 colon; 89.8% in the experiment with DU-145 prostate; 58.9% in the experiment with K-562 leukemia. The growth in the experiment with MALME-3M melanoma is 80.1%; with MDA-MB-231 breast, 78.3%; with SF-268 CNS, 68.4%; with SF-295 CNS it was 88.6%; with SF-539 CNS, 85.4%; in the experiment with UACC-257 melanoma, 90.2%. The growth in the experiment on M14 melanoma was 86%.
`S=c1[nH]cccc1-c1nnc2n1Nc1nc3ccc(Cl)cc3cc1CS2`: the growth was 92% in the experiment on NCI-H23 lung; 94.9% in the experiment on NCI-H226 lung; 103% in the experiment on NCI-H322M lung; 108% with HOP-62 NSCLC; 102% with NCI-H460 lung; 107% in the experiment on HOP-92 NSCLC. For the same molecule, the growth in the experiment with NCI-H522 lung was 82.6%; with A549/ATCC NSCLC, 107%; in the experiment on 786-0 renal it was 98.8%; in the experiment with COLO 205 colon, 122%; in the experiment with DU-145 prostate it was 117%; with K-562 leukemia, 97.5%. Besides, the growth with MALME-3M melanoma was 110%; in the experiment with MDA-MB-231 breast, 89.9%; with SF-268 CNS, 101%; in the experiment on SF-295 CNS, 98.5%; in the experiment on SF-539 CNS, 97.7%; in the experiment with UACC-257 melanoma it was 102%. Moreover, in the experiment on M14 melanoma, the growth was 98.6%.
As to `O=C1Nc2c(ccc(Cl)c2Cl)/C1=C/c1ccc(F)cc1`, the growth in the experiment with NCI-H23 lung was 87.2%; with NCI-H226 lung, 84.8%; with NCI-H322M lung, 93.9%; in the experiment on HOP-62 NSCLC, 89.3%; in the experiment on NCI-H460 lung, 97.8%; in the experiment on HOP-92 NSCLC, 42.1%. The growth with NCI-H522 lung was 76.4%; in the experiment on A549/ATCC NSCLC, 41.1%; with 786-0 renal, 76.7%; in the experiment with COLO 205 colon it was 97.7%; with DU-145 prostate, 113%; in the experiment with K-562 leukemia, 85%. In addition, the growth with MALME-3M melanoma is 105%; with MDA-MB-231 breast, 83.6%; in the experiment on SF-268 CNS it was 88.8%; with SF-295 CNS it was 109%; in the experiment with SF-539 CNS, 94.8%; in the experiment with UACC-257 melanoma, 97.9%. Moreover, the growth in the experiment on M14 melanoma is 93.9%.
Consider `COc1ccc(C(O)c2cc3c(N)c(C(=O)Nc4ccc(Cl)cc4)sc3nc2C)cc1` (stereo not drawn), for which the growth is 32.7% in the experiment on NCI-H23 lung; 45.3% in the experiment on NCI-H226 lung; 44.6% with NCI-H322M lung; 29.2% in the experiment with HOP-62 NSCLC; 5.37% (active) with NCI-H460 lung; 49.3% with HOP-92 NSCLC. Moreover, the growth is 7.8% (active) in the experiment on NCI-H522 lung; 29.5% in the experiment on A549/ATCC NSCLC; 55.2% with 786-0 renal; 13.6% in the experiment on COLO 205 colon; 6.92% (active) with DU-145 prostate; 3.42% (active) in the experiment with K-562 leukemia. The growth in the experiment with MALME-3M melanoma was 21%; in the experiment on MDA-MB-231 breast, 41.8%; in the experiment with SF-268 CNS it was 42.8%; in the experiment on SF-295 CNS it was 14.5%; in the experiment with SF-539 CNS it was 20.7%; with UACC-257 melanoma it was 56.4%. For the same molecule, the growth with M14 melanoma was 7.86% (active).
With `COc1ccc(C(=O)c2cc3c(N)c(C(=O)Nc4cccc5ccccc45)sc3nc2C)cc1`, the growth was 30.7% in the experiment on NCI-H23 lung; 47.4% with NCI-H226 lung; 51.4% with NCI-H322M lung; 30.2% with HOP-62 NSCLC; 3.06% (active) in the experiment on NCI-H460 lung; 44.5% in the experiment with HOP-92 NSCLC. For the same molecule, the growth with NCI-H522 lung is -28.8% (active); in the experiment with A549/ATCC NSCLC, 17.6%; in the experiment on 786-0 renal, 31.6%; in the experiment on COLO 205 colon, -37.7% (active); in the experiment on DU-145 prostate, 9.48% (active); with K-562 leukemia, 7.36% (active). The growth in the experiment on MALME-3M melanoma was 55%; in the experiment with MDA-MB-231 breast it was 15.7%; in the experiment on SF-268 CNS, 29.1%; with SF-295 CNS, 19.7%; with SF-539 CNS, -9.85% (active); with UACC-257 melanoma, 55.8%. In addition, the growth in the experiment on M14 melanoma was 11.6%.
